Experimental data: publication PMC7862700, “An all-to-all approach to the identification of sequence-specific readers for epigenetic DNA modifications on cytosine”

What was measured:
Experiment in all cases: DAPPL (digital affinity profiling via proximity ligation, sequencing); 10 mM Tris-HCl pH 7.5, 50 mM NaCl, 1 mM DTT, 4% glycerol, room temperature, 30 min; GST-TFs on glutathione beads, 16-mer random dsDNA library, 0.1% formaldehyde crosslink after washing; high values mean tight binding
Settings in all cases: protein: recombinant; tags: N-terminal GST; dsDNA, one strand shown
[1] = target: T1, FLI1 (Homo sapiens, UniProt Q01543 1-452)
T1 sequence: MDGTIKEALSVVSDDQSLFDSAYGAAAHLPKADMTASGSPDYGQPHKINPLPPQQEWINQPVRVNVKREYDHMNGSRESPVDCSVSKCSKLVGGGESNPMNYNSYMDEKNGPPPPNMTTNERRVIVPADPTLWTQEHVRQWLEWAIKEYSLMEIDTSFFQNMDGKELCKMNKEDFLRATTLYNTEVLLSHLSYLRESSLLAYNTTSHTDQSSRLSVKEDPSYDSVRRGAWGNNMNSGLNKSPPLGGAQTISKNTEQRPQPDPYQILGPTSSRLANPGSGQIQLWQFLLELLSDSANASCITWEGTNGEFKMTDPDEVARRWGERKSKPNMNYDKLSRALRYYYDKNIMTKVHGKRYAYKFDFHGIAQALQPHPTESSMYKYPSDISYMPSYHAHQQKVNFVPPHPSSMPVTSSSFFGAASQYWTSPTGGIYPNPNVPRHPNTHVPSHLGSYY
Summary of the method: (§1)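 The binding signal reported is, for every hexamer, its read frequency for a factor over its read frequency for the tag-only sample. Reads came from pools of yeast-expressed, GST-fused human transcription factors on glutathione beads, barcoded with DNA and mixed with that sample, which were incubated with 200 nmole of a random double-stranded 16-mer DNA library in Tris/NaCl/DTT/glycerol buffer at room temperature for 30 min. After washing, the pools were crosslinked with 0.1% formaldehyde, proximity-ligated with BsaI/T4 ligase for 1 h at 37 °C, PCR-amplified and sequenced on an Illumina NextSeq500.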

[2] = target: T2, ELK1 (Homo sapiens, UniProt P19419 1-428)
T2 sequence: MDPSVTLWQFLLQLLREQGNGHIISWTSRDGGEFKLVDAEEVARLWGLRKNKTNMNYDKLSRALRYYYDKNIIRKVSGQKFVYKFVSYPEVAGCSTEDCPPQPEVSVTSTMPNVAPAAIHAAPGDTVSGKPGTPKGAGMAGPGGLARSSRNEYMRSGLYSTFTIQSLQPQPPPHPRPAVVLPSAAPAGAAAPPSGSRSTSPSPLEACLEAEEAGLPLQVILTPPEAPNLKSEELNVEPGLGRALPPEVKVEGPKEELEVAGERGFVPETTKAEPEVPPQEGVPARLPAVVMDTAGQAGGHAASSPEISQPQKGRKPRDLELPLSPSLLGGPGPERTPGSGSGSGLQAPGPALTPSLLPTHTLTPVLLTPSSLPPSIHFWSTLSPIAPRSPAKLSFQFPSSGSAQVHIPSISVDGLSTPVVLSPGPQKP
Summary of the method: as §1

[3] = target: T3, GABPA (Homo sapiens, UniProt Q06546 1-454)
T3 sequence: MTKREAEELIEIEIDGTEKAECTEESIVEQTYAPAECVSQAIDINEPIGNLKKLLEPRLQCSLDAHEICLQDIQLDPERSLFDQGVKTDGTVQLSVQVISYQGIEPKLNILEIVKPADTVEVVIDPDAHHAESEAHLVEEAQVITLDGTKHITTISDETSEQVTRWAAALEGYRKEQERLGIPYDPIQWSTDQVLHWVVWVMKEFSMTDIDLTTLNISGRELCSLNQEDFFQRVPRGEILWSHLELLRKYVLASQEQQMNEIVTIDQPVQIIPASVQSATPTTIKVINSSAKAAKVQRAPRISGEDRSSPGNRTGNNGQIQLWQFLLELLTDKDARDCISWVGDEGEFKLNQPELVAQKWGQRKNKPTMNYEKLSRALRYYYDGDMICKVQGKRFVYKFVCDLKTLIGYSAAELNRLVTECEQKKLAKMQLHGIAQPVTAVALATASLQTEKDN
Summary of the method: as §1

[4] = target: T4, ERG (Homo sapiens, UniProt P11308 1-479)
T4 sequence: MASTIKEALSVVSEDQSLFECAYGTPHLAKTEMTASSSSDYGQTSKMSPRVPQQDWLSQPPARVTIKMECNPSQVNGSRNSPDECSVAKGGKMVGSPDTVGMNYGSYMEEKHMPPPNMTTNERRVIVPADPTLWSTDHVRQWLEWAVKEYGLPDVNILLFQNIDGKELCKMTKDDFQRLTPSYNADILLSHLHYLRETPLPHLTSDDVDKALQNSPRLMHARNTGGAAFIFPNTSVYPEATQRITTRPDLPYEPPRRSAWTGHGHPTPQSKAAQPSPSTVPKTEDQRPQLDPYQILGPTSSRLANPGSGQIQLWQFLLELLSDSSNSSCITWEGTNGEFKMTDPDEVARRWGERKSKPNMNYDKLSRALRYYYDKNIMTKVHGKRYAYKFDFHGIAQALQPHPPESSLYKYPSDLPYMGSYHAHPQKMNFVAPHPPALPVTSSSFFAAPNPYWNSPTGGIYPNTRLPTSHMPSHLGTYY
Summary of the method: as §1

[5] = target: ELF1 (Homo sapiens, UniProt P32519 1-619)
ELF1, sequence (P32519 whole entry): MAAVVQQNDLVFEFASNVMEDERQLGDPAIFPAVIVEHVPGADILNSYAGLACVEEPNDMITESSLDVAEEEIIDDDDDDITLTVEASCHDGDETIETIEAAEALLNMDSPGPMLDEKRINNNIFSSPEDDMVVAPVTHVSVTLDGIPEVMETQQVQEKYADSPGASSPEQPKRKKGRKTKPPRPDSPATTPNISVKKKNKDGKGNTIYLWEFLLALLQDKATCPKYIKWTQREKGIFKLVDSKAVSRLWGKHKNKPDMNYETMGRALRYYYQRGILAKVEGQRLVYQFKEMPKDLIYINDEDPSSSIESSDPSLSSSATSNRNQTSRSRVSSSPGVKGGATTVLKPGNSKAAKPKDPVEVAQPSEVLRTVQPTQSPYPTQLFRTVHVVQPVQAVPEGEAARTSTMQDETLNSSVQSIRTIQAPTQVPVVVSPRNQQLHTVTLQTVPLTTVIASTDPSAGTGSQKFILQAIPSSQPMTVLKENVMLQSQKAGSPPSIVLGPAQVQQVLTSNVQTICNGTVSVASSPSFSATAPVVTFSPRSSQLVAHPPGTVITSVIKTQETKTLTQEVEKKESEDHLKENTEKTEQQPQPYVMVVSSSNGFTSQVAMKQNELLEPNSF
Summary of the method: as §1

[6] = target: T5, EHF (Homo sapiens, UniProt Q9NZC4 1-300)
T5 sequence: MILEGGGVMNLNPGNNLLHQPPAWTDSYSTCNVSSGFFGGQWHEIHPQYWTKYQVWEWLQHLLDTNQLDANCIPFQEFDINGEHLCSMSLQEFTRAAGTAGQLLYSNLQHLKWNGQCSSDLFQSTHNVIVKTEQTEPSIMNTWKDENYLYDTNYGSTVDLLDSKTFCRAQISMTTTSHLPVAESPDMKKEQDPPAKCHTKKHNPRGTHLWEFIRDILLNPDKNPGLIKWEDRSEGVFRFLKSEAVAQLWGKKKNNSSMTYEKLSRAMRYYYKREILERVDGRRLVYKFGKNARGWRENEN
Summary of the method: as §1

[7] = target: SPI1 (Homo sapiens, UniProt P17947 1-270)
Summary of the method: as §1

[8] = target: SPIB (Homo sapiens, UniProt Q01892 1-262)
SPIB, sequence (Q01892 whole entry): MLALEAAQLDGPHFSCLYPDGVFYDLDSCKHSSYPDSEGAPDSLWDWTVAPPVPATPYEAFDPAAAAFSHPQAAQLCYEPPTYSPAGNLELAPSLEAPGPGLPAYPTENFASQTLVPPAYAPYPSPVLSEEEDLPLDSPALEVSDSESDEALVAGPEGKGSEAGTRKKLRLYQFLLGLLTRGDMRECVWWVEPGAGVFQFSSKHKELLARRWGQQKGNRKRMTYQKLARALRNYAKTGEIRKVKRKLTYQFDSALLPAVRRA
Summary of the method: as §1

[9] = target: T6, ELK3 (Homo sapiens, UniProt P41970 1-407)
T6 sequence: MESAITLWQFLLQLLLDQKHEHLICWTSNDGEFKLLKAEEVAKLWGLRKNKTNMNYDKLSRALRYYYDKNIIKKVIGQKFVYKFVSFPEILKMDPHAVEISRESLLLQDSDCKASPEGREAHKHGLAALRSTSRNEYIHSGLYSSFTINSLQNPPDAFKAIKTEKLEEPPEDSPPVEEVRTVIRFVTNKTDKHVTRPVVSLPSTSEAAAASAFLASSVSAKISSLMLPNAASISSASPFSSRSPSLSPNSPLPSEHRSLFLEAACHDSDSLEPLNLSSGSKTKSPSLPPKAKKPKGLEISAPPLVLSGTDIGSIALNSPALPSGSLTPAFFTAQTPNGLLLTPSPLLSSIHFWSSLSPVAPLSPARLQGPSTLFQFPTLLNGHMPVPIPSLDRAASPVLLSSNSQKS
Summary of the method: as §1

Sequence | binding signal [1] | binding signal [2] | binding signal [3] | binding signal [4] | binding signal [5] | binding signal [6] | binding signal [7] | binding signal [8] | binding signal [9]
ACAGCT | 1.15 fold enrichment (6-mer frequency, TF over GST control) | 1.14 fold enrichment (6-mer frequency, TF over GST control) | 1.19 fold enrichment (6-mer frequency, TF over GST control) | 1.17 fold enrichment (6-mer frequency, TF over GST control) | 1.16 fold enrichment (6-mer frequency, TF over GST control) | 1.16 fold enrichment (6-mer frequency, TF over GST control) | 1.11 fold enrichment (6-mer frequency, TF over GST control) | 1.2 fold enrichment (6-mer frequency, TF over GST control) | 1.18 fold enrichment (6-mer frequency, TF over GST control)
AAACTA | 1.17 fold enrichment (6-mer frequency, TF over GST control) | 1.23 fold enrichment (6-mer frequency, TF over GST control) | 1.23 fold enrichment (6-mer frequency, TF over GST control) | 1.23 fold enrichment (6-mer frequency, TF over GST control) | 1.27 fold enrichment (6-mer frequency, TF over GST control) | 1.32 fold enrichment (6-mer frequency, TF over GST control) | 1.22 fold enrichment (6-mer frequency, TF over GST control) | 1.22 fold enrichment (6-mer frequency, TF over GST control) | 1.34 fold enrichment (6-mer frequency, TF over GST control)
ATCTGC | 1.3 fold enrichment (6-mer frequency, TF over GST control) | 1.28 fold enrichment (6-mer frequency, TF over GST control) | 1.47 fold enrichment (6-mer frequency, TF over GST control) | 1.37 fold enrichment (6-mer frequency, TF over GST control) | 1.45 fold enrichment (6-mer frequency, TF over GST control) | 1.34 fold enrichment (6-mer frequency, TF over GST control) | 1.44 fold enrichment (6-mer frequency, TF over GST control) | 1.41 fold enrichment (6-mer frequency, TF over GST control) | 1.34 fold enrichment (6-mer frequency, TF over GST control)
ACCCTT | 1.3 fold enrichment (6-mer frequency, TF over GST control) | 1.23 fold enrichment (6-mer frequency, TF over GST control) | 1.23 fold enrichment (6-mer frequency, TF over GST control) | 1.19 fold enrichment (6-mer frequency, TF over GST control) | 1.16 fold enrichment (6-mer frequency, TF over GST control) | 1.18 fold enrichment (6-mer frequency, TF over GST control) | 1.21 fold enrichment (6-mer frequency, TF over GST control) | 1.19 fold enrichment (6-mer frequency, TF over GST control) | 1.2 fold enrichment (6-mer frequency, TF over GST control)
CTGTTA | 1.22 fold enrichment (6-mer frequency, TF over GST control) | 1.24 fold enrichment (6-mer frequency, TF over GST control) | 1.32 fold enrichment (6-mer frequency, TF over GST control) | 1.28 fold enrichment (6-mer frequency, TF over GST control) | 1.24 fold enrichment (6-mer frequency, TF over GST control) | 1.26 fold enrichment (6-mer frequency, TF over GST control) | 1.27 fold enrichment (6-mer frequency, TF over GST control) | 1.27 fold enrichment (6-mer frequency, TF over GST control) | 1.32 fold enrichment (6-mer frequency, TF over GST control)
ATTATG | 1.3 fold enrichment (6-mer frequency, TF over GST control) | 1.18 fold enrichment (6-mer frequency, TF over GST control) | 1.16 fold enrichment (6-mer frequency, TF over GST control) | 1.2 fold enrichment (6-mer frequency, TF over GST control) | 1.2 fold enrichment (6-mer frequency, TF over GST control) | 1.25 fold enrichment (6-mer frequency, TF over GST control) | 1.25 fold enrichment (6-mer frequency, TF over GST control) | 1.25 fold enrichment (6-mer frequency, TF over GST control) | 1.17 fold enrichment (6-mer frequency, TF over GST control)
ACTTTG | 1.27 fold enrichment (6-mer frequency, TF over GST control) | 1.29 fold enrichment (6-mer frequency, TF over GST control) | 1.12 fold enrichment (6-mer frequency, TF over GST control) | 1.19 fold enrichment (6-mer frequency, TF over GST control) | 1.26 fold enrichment (6-mer frequency, TF over GST control) | 1.19 fold enrichment (6-mer frequency, TF over GST control) | 1.2 fold enrichment (6-mer frequency, TF over GST control) | 1.16 fold enrichment (6-mer frequency, TF over GST control) | 1.07 fold enrichment (6-mer frequency, TF over GST control)
TTGCAT | 1.5 fold enrichment (6-mer frequency, TF over GST control) | 1.43 fold enrichment (6-mer frequency, TF over GST control) | 1.52 fold enrichment (6-mer frequency, TF over GST control) | 1.37 fold enrichment (6-mer frequency, TF over GST control) | 1.39 fold enrichment (6-mer frequency, TF over GST control) | 1.4 fold enrichment (6-mer frequency, TF over GST control) | 1.44 fold enrichment (6-mer frequency, TF over GST control) | 1.38 fold enrichment (6-mer frequency, TF over GST control) | 1.42 fold enrichment (6-mer frequency, TF over GST control)
